Residual activity data for one compound are collected here from ChEMBL document CHEMBL2218924, “A broad activity screen in support of a chemogenomic map for kinase signalling research and drug discovery” (Biochem J, 2013).

SMILES strings stand for the structures.

The target of assay [1] is Tyrosine-protein kinase SYK (Homo sapiens) (UniProt P43405). The conditions noted are these: at 10 µM.
For assay [2], the target named is T1, Mitogen-activated protein kinase kinase kinase 7 (Homo sapiens) (UniProt O43318).
T1 sequence (whole entry): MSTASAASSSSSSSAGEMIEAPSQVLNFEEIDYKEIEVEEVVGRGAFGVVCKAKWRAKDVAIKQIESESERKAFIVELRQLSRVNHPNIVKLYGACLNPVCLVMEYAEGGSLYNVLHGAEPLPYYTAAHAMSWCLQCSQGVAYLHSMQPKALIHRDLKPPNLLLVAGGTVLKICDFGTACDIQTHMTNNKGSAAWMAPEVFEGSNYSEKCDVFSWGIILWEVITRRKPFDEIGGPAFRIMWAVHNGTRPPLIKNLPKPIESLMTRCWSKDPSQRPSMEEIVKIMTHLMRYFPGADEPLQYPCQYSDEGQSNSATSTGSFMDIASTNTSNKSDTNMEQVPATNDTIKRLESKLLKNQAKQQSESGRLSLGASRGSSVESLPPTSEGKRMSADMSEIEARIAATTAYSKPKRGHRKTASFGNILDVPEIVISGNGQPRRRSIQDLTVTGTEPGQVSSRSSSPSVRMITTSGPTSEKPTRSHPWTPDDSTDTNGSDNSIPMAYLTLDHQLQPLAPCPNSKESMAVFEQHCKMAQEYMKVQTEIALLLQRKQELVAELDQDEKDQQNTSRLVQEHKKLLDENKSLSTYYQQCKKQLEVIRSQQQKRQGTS
The conditions noted are these: at 1 µM.

In assay [3] the target is T1, Mitogen-activated protein kinase kinase kinase 7 (Homo sapiens). The note with it: at 10 µM.
Assay [4] deals with T2, Serine/threonine-protein kinase TAO1 (Homo sapiens) (UniProt Q7L7X3).
T2 sequence (whole entry): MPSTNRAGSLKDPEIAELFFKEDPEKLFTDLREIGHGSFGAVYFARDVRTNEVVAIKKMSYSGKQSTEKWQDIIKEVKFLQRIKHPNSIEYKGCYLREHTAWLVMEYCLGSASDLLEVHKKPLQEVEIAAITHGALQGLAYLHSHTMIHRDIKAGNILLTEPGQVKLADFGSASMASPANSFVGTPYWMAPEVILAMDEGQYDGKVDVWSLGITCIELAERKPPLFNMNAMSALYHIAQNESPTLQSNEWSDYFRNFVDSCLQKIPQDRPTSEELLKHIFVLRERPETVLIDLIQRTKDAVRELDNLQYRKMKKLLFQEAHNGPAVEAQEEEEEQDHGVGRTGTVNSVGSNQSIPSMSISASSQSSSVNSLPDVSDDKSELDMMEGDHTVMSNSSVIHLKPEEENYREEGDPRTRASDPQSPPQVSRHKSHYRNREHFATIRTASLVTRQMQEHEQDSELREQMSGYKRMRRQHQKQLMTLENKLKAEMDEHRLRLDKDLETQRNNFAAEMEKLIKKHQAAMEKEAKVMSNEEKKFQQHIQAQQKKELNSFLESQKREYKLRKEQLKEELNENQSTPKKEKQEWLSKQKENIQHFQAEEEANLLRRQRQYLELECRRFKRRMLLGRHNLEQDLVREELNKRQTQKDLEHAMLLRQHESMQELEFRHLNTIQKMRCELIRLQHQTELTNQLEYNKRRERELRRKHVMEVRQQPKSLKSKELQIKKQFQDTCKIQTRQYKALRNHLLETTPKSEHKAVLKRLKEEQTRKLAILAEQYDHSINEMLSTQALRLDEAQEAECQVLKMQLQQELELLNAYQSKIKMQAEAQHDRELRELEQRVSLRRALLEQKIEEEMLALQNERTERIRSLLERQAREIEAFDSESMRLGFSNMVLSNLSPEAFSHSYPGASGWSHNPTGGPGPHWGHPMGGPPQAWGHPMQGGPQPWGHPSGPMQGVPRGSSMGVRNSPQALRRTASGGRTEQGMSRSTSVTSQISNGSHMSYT
The note with it: at 1 µM.

The target of assay [5] is T2, Serine/threonine-protein kinase TAO1 (Homo sapiens). The conditions noted are these: at 10 µM.
Assay [6] deals with T3, Serine/threonine-protein kinase TAO2 (Homo sapiens) (UniProt Q9UL54).
T3 sequence (whole entry): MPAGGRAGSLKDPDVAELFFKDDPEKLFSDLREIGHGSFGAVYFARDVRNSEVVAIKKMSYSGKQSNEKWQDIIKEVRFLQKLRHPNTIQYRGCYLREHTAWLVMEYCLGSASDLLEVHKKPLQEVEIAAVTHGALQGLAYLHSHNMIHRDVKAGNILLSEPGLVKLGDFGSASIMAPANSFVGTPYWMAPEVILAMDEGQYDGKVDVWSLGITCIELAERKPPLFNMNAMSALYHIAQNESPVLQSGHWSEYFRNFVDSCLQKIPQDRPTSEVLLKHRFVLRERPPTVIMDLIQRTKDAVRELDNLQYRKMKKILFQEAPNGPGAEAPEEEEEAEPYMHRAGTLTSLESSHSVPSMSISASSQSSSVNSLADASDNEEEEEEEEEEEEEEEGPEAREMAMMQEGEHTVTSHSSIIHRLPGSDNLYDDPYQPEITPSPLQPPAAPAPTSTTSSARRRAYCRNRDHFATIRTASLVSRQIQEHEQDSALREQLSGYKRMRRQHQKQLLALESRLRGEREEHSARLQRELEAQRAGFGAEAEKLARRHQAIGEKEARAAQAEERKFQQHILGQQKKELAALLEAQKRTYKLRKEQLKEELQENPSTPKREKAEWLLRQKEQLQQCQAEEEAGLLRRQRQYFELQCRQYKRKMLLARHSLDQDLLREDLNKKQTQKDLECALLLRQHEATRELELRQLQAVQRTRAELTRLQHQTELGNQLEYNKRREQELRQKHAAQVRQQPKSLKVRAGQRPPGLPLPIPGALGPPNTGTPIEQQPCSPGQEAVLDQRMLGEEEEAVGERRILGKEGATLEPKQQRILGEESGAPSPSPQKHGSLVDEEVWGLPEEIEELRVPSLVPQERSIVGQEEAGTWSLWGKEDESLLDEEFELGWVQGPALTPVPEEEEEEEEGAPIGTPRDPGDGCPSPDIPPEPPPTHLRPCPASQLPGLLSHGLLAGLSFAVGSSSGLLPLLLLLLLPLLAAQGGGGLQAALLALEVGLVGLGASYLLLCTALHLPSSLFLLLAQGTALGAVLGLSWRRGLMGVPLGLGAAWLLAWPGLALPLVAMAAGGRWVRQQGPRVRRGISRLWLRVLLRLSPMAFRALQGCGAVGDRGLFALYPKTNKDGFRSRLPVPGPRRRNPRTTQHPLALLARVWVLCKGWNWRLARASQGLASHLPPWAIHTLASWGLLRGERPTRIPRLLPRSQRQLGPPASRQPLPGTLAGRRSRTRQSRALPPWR
The note with it: at 1 µM.

Assay [7] addresses T3, Serine/threonine-protein kinase TAO2 (Homo sapiens). The conditions noted are these: at 10 µM.
For assay [8], the target named is T4, Serine/threonine-protein kinase TAO3 (Homo sapiens) (UniProt Q9H2K8).
T4 sequence (whole entry): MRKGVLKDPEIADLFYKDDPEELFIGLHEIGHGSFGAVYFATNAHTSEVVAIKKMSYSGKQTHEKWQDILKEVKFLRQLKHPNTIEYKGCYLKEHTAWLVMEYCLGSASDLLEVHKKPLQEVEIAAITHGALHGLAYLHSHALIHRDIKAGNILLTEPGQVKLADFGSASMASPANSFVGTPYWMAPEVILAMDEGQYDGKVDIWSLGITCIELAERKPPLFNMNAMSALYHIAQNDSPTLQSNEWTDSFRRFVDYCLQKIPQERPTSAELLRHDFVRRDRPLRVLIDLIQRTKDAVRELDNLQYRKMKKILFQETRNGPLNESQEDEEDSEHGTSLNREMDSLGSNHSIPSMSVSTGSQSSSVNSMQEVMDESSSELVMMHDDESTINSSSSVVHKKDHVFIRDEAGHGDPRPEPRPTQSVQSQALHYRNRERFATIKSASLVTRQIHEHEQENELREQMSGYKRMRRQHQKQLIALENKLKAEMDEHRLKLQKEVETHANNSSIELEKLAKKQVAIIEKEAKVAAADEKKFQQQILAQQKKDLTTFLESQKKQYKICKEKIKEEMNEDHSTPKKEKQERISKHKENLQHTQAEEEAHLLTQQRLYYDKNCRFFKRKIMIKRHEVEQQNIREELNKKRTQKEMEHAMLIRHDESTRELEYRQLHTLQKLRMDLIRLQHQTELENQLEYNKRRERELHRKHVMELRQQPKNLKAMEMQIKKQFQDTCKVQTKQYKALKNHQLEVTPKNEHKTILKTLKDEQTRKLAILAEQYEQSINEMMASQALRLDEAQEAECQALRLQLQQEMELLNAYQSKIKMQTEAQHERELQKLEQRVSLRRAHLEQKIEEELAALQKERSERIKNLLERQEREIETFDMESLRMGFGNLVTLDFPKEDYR
The conditions noted are these: at 1 µM.

Assay [9] concerns the target T4, Serine/threonine-protein kinase TAO3 (Homo sapiens). The note with it: at 10 µM.
Assay [10] addresses T5, Serine/threonine-protein kinase TBK1 (Homo sapiens) (UniProt Q9UHD2).
T5 sequence (whole entry): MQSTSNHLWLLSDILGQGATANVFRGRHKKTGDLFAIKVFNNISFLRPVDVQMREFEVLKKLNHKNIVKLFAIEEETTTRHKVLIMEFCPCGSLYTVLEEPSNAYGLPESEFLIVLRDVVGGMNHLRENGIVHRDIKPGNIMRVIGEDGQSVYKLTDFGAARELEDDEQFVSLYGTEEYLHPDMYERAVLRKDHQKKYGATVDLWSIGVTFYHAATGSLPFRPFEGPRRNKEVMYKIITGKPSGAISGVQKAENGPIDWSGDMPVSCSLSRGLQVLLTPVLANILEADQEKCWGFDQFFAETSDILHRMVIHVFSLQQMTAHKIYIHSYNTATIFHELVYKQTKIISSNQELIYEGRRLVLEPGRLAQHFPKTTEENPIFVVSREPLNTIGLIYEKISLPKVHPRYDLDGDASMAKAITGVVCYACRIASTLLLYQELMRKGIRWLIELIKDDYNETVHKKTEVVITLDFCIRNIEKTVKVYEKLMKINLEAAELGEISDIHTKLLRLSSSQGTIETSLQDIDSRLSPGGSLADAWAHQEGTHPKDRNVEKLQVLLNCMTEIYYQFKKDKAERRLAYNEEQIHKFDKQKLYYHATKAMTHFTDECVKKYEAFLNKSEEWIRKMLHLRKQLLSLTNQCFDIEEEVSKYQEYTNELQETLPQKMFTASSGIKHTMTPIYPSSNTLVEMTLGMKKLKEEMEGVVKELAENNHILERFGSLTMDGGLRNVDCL
The note with it: at 1 µM.

Regarding `CO[C@H]1C[C@@H]2CC[C@@H](C)[C@@](O)(O2)C(=O)C(=O)N2CCCC[C@H]2C(=O)O[C@H]([C@H](C)C[C@@H]2CC[C@@H](O)[C@H](OC)C2)CC(=O)[C@H](C)/C=C(\C)[C@@H](O)[C@@H](OC)C(=O)[C@H](C)C[C@H](C)/C=C/C=C/C=C/1C`, the residual activity in assay [1] is 78%; in assay [2] it was 89%; in assay [3], 82%; in assay [4], 102%; in assay [5] it was 87%; in assay [6] it was 99%. Besides, the residual activity was determined as 96% in [7], 97% in [8], 85% in [9] and 63% in assay [10].
